# Results: ChEMBL document CHEMBL4513216, “Probing the Open Global Health Chemical Diversity Library for Multistage-Active Starting Points for Next-Generation Antimalarials” (ACS Infect Dis, 2020)
# The whole screen tested about 69,000 compounds, of which about 8,600 (12%) showed an effect of 50% or more. For the sample, strong results were picked, then their nearest neighbours and some compounds at random.
# Tested on: Plasmodium berghei
# Test: Screen against P. berghei liver stage (PbLuc), transformed with Luciferase, at 10uM
# Type: functional, HepG2
# Details: tested at 10 uM
row,SMILES,INHIBITION [%]
1,CC(=O)NS(=O)(=O)c1ccc2c(c1)N(C)CCC2,-56.6
2,COc1ccccc1CN1CC[C@H]2C[C@@H](C(=O)N3CCCC3)O[C@H]2C1,-16.6
3,CSc1ncnc(NCc2cccs2)c1C#N,10.6
4,CC(C)NC(=O)N1CCC2(COCc3cnc(N4CCOCC4)nc32)C1 (configuration not stated),-18.4
5,CN1CC(=O)N(c2cnn(C)c2)CC12CCN(Cc1ccccc1)C2 (configuration not stated),21.8
6,NC(=O)c1ccc(CN2CCCC(N3CCCC3)C2)cc1 (configuration not stated),-3.95
7,CC1=N[C@@]2(CC[C@@H]3CN(CC4CC4)C[C@@H]32)C(=O)N1CC(C)C,74.2
8,Cc1nnc(NC(=O)NCc2ccnc(N(C)C)c2)s1,-39.7
9,O=C(NC1CCC1)[C@@H]1CCO[C@@H]2CCN(C3CCCC3)C[C@H]21,-25.2
10,Cn1cccc1C(=O)N1CCC2(CC1)CN(c1ccccn1)CCO2,28.5
11,CCCN1C[C@@H]2CC[C@H]1CN(Cc1ccc(Cn3cccn3)cc1)C2,-27.5
12,CCc1ocnc1C(=O)N1CCOC(CCCC(C)C)C1 (configuration not stated),12.8
13,Cc1nnc(N2C[C@H](OCc3ccncc3)[C@H]3OCCC[C@H]32)s1,19.5
14,Cc1cc2c(=O)n3c(nc2s1)CCN(Cc1cncn1C)CC3,5.11
15,CC(C)n1cnnc1CN(C)Cc1cnc(-c2ccccn2)nc1,-36.3
16,Cc1ccc(CNC(c2ccccc2)c2nccn2C)cc1 (configuration not stated),33.6
17,CCn1cnnc1CNC(=O)N(C)Cc1ccc2c(c1)OCO2,59.4
18,COCCN1C[C@H]2CCN(C(=O)Nc3ccccc3C)CC[C@H]2S1(=O)=O,34.6
19,CC(C)N1CCc2onc(Cn3cccc3)c2C1,4.02
20,C[C@@H](O)[C@H](NC(=O)c1csc2nc(-c3ccccc3F)cn12)C(N)=O,76.9
21,CS(=O)(=O)N1CCCC12CCN(Cc1nccs1)CC2,28.2
22,CCN(Cc1ccoc1)C(=O)c1ccc(C)c(S(N)(=O)=O)c1,-2.97
23,Cc1nc(C)n(CC2CCCN2c2ncnc3sccc23)n1 (configuration not stated),-3.81
24,NC(=O)N1C[C@H]2CN(Cc3nccs3)C[C@H]2C1,14.8
25,O=C(c1cc2c(s1)CCCC2)N1CCc2nc(C3CCCN3)ncc2C1 (configuration not stated),49.6

row,SMILES,INHIBITION [%]
1,CNS(=O)(=O)c1cccc(CNC(=O)c2cc(C)no2)c1,-4.16
2,CS(=O)(=O)N1C[C@H](NC(=O)c2ccno2)[C@@H]2OCCC[C@@H]21,38.5
3,COc1ccc(C2CCCN2S(=O)(=O)N(C)C)cc1 (configuration not stated),-45.2
4,CCn1ccc(-c2cc(NCCCOc3ccccc3C)nc(C)n2)n1,82.4
5,CN1CCN(C(=O)c2cc(C#N)cn2C)c2ccccc2C1,-59.5
6,CN(C)Cc1cccc(-c2cccnc2C(=O)NCc2ccccn2)c1,14.85
7,Cc1cnc(N2CC3(CCN(S(=O)(=O)C4CC4)C3)C2)nc1,40.3
8,CC(C)N1CCCC2(CCN(Cc3noc(C4CCCC4)n3)C2)C1=O (configuration not stated),70.2
9,CCc1nnc(C2Cc3ccccc3CN2Cc2nc(C)no2)o1 (configuration not stated),9.64
10,O=C1CNc2ncnc(N3CCN(Cc4ccccc4F)CC3)c2N1,39.1
11,O=C(CCC1CCCC1)NCCn1nc(C2CCNC2)c2cccnc21 (configuration not stated),38.7
12,O=c1c(S(=O)(=O)N2CCCCC2)cccn1Cc1cccnc1,-37.1
13,Cc1cnc(N2CCCC(O)C2)nc1-c1ccnn1C (configuration not stated),16.6
14,Cc1nc(N2C[C@H]3CNC[C@H]3C2)c2sccc2n1,55.6
15,Cc1nc(C)n(CC2CN(Cc3nccs3)Cc3nccn3C2)n1 (configuration not stated),8.03
16,COc1ccc(C(C)N(C)Cc2c(C3CC3)[nH]c3ncccc23)cc1 (configuration not stated),44.8
17,Cc1cccc(CCC(=O)N2CCOCC2c2c(C)n[nH]c2C)c1 (configuration not stated),-2.53
18,Cc1nc(CN2CCCN(C(=O)c3sccc3C#N)CC2)cs1,-27.8
19,O=C(c1ccco1)N1CC[C@@H]2[C@H]1CCC(=O)N2c1ccccc1,30.3
20,O=C1COC2(CCN(Cc3cccnc3)CC2)CN1,18.2
21,COCC(=O)Nc1cc(S(=O)(=O)C(F)(F)F)ccc1OC,33.7
22,CCSc1cc(C(=O)NCc2ccccc2O)ccn1,34.7
23,CN(CC1CC1)c1ccc2ccc(C(=O)NCCN3CCOCC3)cn12,23.2
24,N#CCCSc1nnc(Cc2ccccc2F)o1,20.5
25,COc1ccc(CC(=O)N2CCC[C@@H](N)[C@@H]2c2ccccc2F)cc1,44.8

row,SMILES,INHIBITION [%]
1,CCN(CC)S(=O)(=O)N(C)Cc1ccncc1,69.7
2,Cn1ccnc1CNC(=O)c1cncc(C2CCNCC2)n1,27.6
3,O=C(N1CCOCC1)[C@@]12CCO[C@@H]1CCN(C1CCOCC1)C2,38.5
4,CN1C[C@H](O)[C@]2(CCN(Cc3ccc(F)c(F)c3)C2)S1(=O)=O,54
5,COCCN(C)C[C@H]1C[C@@H](CO)CN(C(=O)c2ccn(C)c(=O)c2)C1,35.5
6,CC(C)N1CCC(c2cc(C(F)(F)F)n3ccnc3n2)CC1,15.9
7,Cc1cnn(CC2CN(CC(=O)Nc3cc(C)no3)CCO2)c1 (configuration not stated),-103.725
8,CSc1ccc(CN2CCn3nc(CNC(C)=O)cc3C2)cc1,-89.3
9,CC(NC(=O)c1ccc(=O)n(C)c1)c1ccccc1-n1cccn1 (configuration not stated),53.8
10,COC(=O)c1ccc2c(c1)CCCN2S(=O)(=O)c1cn(C)c(C)n1,2.25
11,COc1cccc(-c2nnn(C3CCN(CC(F)(F)F)C3=O)n2)c1 (configuration not stated),-73.4
12,O=S(=O)(c1cccc(Cl)c1)N1C[C@@H]2CCN[C@@H]2C1,-14.7
13,Cc1nc(CN2C(=O)COC3(CCN(Cc4ccsc4)CC3)C2C)cs1 (configuration not stated),38.2
14,C1CC(CN2C[C@@H]3CC[C@H]2CN(Cc2nnc(C4CC4)o2)C3)C1,27.5
15,Cc1oncc1C(=O)N1CCC2(CCN(Cc3cccnc3)C2=O)C1 (configuration not stated),5.41
16,CC(C)C1SCC(=O)Nc2c1c(O)nn2C1CCCCC1 (configuration not stated),74.4
17,N#Cc1cccc(Oc2ccc(CN3CCCC3)cc2Cl)n1,55
18,Cc1ccc(C2CSCCN2C(=O)NCc2cccnc2)cc1 (configuration not stated),4.66
19,COCCNC(=O)[C@H]1C[C@@H]2CCN(Cc3nccs3)C[C@H]2O1,56.7
20,Cc1ccccc1OC1CN(Cc2c(C)nc3ccccn23)C1,91.8
21,CN1C(=O)CO[C@H]2CCN(C(=O)Cc3ccc4c(c3)CCCC4)CC[C@@H]21,10.65
22,Cc1nccn1[C@@H]1CC[C@@H](N(C)S(=O)(=O)c2ccc(F)cc2)[C@H]1O,-0.4
23,COc1c(CNC2CCc3cc(F)ccc32)c(C)nn1C (configuration not stated),35.8
24,COc1ccccc1N1CCC(CNS(=O)(=O)c2cccs2)C1 (configuration not stated),6.31
25,CCn1ccnc1CN1CCN(CC(=O)NC(C2CC2)C2CC2)CC1,51.85

row,SMILES,INHIBITION [%]
1,O=C(Cc1ccsc1)N1CCCC(c2n[nH]c3nccnc23)C1 (configuration not stated),59.1
2,CC1CN(CCc2ccccn2)CCN1c1ccc2nncn2n1 (configuration not stated),15.6
3,Cc1cccc(Oc2ccccc2CNC(=O)C2CCC(=O)NC2)c1 (configuration not stated),37.9
4,Cc1nccn1-c1nccnc1C1CCCN(C)C1 (configuration not stated),34.55
5,COc1c(C2CCCN2CC(=O)Nc2nccs2)c(C)nn1C (configuration not stated),-24.7
6,Cc1ncc(CN(C)C(=O)Nc2ccc(CN3CCOC3=O)cc2)s1,22.5
7,CCOc1c(Br)cc(C2c3c(n[nH]c3C)N=C3COC(=O)C32)cc1OC (configuration not stated),72.4
8,Cc1ccc(C)c(NC(=O)Cn2cc(I)cn2)c1,49.1
9,c1ccc2oc(CCCN3CCCC3Cn3cncn3)nc2c1 (configuration not stated),30.8
10,Cc1cnc(C(=O)N2CC[C@H]3[C@@H]2CCC(=O)N3c2cccnc2)cn1,40.4
11,O=C(c1cccnc1)N1CCn2nnc(COc3ccccn3)c2C1,41.6
12,Cc1nn(C)c2nc(N(CCN(C)C)CC3CCCO3)sc12 (configuration not stated),35.3
13,CC(C)c1ccc(OCC(=O)N(C)C)cc1,-11.2
14,COc1c(CNC2CCOc3c(F)cccc32)c(C)nn1C (configuration not stated),20
15,c1cnc(N2CCCC(c3cc4cccnc4[nH]3)C2)nc1 (configuration not stated),72.5
16,CC1(C2CCN(CC(N)=O)CC2)CN(Cc2ccccc2)C(=O)O1 (configuration not stated),1.5
17,O=C(c1cnccn1)N1CCC(Cc2cnc3[nH]ccc3c2)CC1,17.1
18,Cc1nn(C)c(N(C)C)c1CNC1CCc2cc(F)ccc21 (configuration not stated),27.4
19,Cn1nc(COc2cccnc2)c2c1CCN(c1ncccn1)C2,53
20,Cc1cc(CN2CCC(C3Nc4ccccc4S(=O)(=O)N3)CC2)oc1C (configuration not stated),32.8
21,Cc1nc(C)n(CC2CCCN(Cc3cccc4c3OCCO4)C2)n1 (configuration not stated),38.8
22,Cn1cc(-c2nnn3c2COC(CNCc2cccnc2)C3)cn1 (configuration not stated),27.4
